This is an account of results in PMC5515408, “Sequence-specific DNA binding by MYC/MAX to low-affinity non-E-box motifs”.

Over roughly 4,500 sequences, “log2 normalized fluorescence” has its median near -0.34; the highest 2% begin near 3.3. The sample as a whole holds a higher share of the highest values than the screen did.

The target in the assay is MAX:MAX (p21) (human, UniProt P61244-2 1-151). Nature of the assay: protein-binding microarray (anti-MAX antibody); PBM: 15 mM Tris-HCl pH 7.5, 100 mM KCl, 0.075% NP40, 7.5 mM beta-mercaptoethanol, 375 ng/ul BSA, 8 ng/ul poly(dA-dT):(dA-dT), 550 ng complex, 60 min, room tempe; high values mean tight binding. The settings on record: protein: recombinant; tags: 6xHis; chain copies: 2; label: 3' end of printed strand (linker) attached to glass slide; dsDNA, one strand shown. Summed up: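 A custom Agilent glass array held ~5000 unique 12-nt sequences in triplicate spots, made double-stranded by primer extension. His-tagged human MYC:MAX or MAX:MAX dimers (550 ng, produced in E. coli) were applied for 60 min at room temperature in Tris-KCl buffer, pH 7.5, with NP40, BSA and poly(dA-dT) competitor. Anti-MAX and secondary antibodies detected bound protein, with scanning at 543 nm, and binding is given as log2 normalized fluorescence.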
Chain of MAX:MAX (p21) (P61244 other isoform, or with tags, fused parts or gaps): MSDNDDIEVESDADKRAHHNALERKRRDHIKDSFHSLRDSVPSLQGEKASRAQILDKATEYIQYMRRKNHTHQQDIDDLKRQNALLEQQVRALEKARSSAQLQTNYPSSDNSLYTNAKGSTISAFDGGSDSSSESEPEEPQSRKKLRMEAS
Take “CCGGCTGACACGTGCTTTTAATAGCTAAGATTACTATATCGACG”: the binding signal was 3.34 log2 normalized fluorescence.
The same measure for “CCGGCAGACACGCGATATTAATAGCTAAGATTACTATATCGACG”: 2.93 log2 normalized fluorescence; for “CCGGCTGACACGTCGAATTAATAGCTAAGATTACTATATCGACG”: 1.45 log2 normalized fluorescence.
The same measure for “CCGGCTGAAGGCGCGTATTAATAGCTAAGATTACTATATCGACG”: -0.33 log2 normalized fluorescence; for “CCGGCTGACTCAAGGTATTAATAGCTAAGATTACTATATCGACG”: 0.208 log2 normalized fluorescence.
The figure for “CCGGCTGACGTGTGGTTTTAATAGCTAAGATTACTATATCGACG” is 1.65 log2 normalized fluorescence; for “CCGGCTGACACGTTATATTAATAGCTAAGATTACTATATCGACG” it is 2.87 log2 normalized fluorescence.
Regarding “CCGGCTGACACGCGGTCTTAATAGCTAAGATTACTATATCGACG”, the binding signal is 3.32 log2 normalized fluorescence.
The figure for “CCGGCCCTCACGTGGTATTAATAGCTAAGATTACTATATCGACG” is 3.26 log2 normalized fluorescence; for “CCGGCTGAAGCCTGGTATTAATAGCTAAGATTACTATATCGACG” it is 0.476 log2 normalized fluorescence; for “CCGGCTTGCACGTGGTATTAATAGCTAAGATTACTATATCGACG” it is 3.31 log2 normalized fluorescence.
The figure for “CCGGCTGAATGGGCGTATTAATAGCTAAGATTACTATATCGACG” is 0.274 log2 normalized fluorescence.
Regarding “CCGGCGGGCACGTGGTATTAATAGCTAAGATTACTATATCGACG”, the binding signal was 3.35 log2 normalized fluorescence.
The figure for “CCGGCTGACAACTTGTATTAATAGCTAAGATTACTATATCGACG” is -0.311 log2 normalized fluorescence.
The same measure for “CCGGCTGCCTCGTGGTATTAATAGCTAAGATTACTATATCGACG”: 3.36 log2 normalized fluorescence; for “CCGGCGGACACGTGGTATTAATAGCTAAGATTACTATATCGACG”: 3.33 log2 normalized fluorescence; for “CCGGCTGACACACGTTATTAATAGCTAAGATTACTATATCGACG”: 2.37 log2 normalized fluorescence.
The same measure for “CCGGCTGAAACTCGGTATTAATAGCTAAGATTACTATATCGACG”: -0.697 log2 normalized fluorescence.
Turning to “CCGGCTTACACGTGGTTTTAATAGCTAAGATTACTATATCGACG”, the binding signal is 3.22 log2 normalized fluorescence.
The figure for “CCGGCTGCCCCGTGGTATTAATAGCTAAGATTACTATATCGACG” is 2.88 log2 normalized fluorescence; for “CCGGCAAGCACGTGGTATTAATAGCTAAGATTACTATATCGACG” it is 3.27 log2 normalized fluorescence.
As to “CCGGCTAACACGTGGTATTAATAGCTAAGATTACTATATCGACG”, the binding signal is 3.45 log2 normalized fluorescence.
The figure for “CCGGCTGACACGTGACGTTAATAGCTAAGATTACTATATCGACG” is 3.23 log2 normalized fluorescence.
The figure for “CCGGCTGACGCAGGGTATTAATAGCTAAGATTACTATATCGACG” is -0.104 log2 normalized fluorescence; for “CCGGCTGAACCCAGGTATTAATAGCTAAGATTACTATATCGACG” it is -0.34 log2 normalized fluorescence.
The same measure for “CCGGCTGACACGTGGTCTTAATAGCTAAGATTACTATATCGACG”: 3.21 log2 normalized fluorescence; for “CCGGCTCTCACGTGGTCTTAATAGCTAAGATTACTATATCGACG”: 3.06 log2 normalized fluorescence.
For the sequence “CCGGCTGACCCAACGTATTAATAGCTAAGATTACTATATCGACG”, the binding signal was -0.297 log2 normalized fluorescence.
The same measure for “CCGGCTGACACGTGCGGTTAATAGCTAAGATTACTATATCGACG”: 3.31 log2 normalized fluorescence; for “CCGGCCGACACGTGGTATTAATAGCTAAGATTACTATATCGACG”: 3.12 log2 normalized fluorescence.
The figure for “CCGGCTGACACTTGGTTTTAATAGCTAAGATTACTATATCGACG” is 0.395 log2 normalized fluorescence; for “CCGGCTGAACGTACGTATTAATAGCTAAGATTACTATATCGACG” it is -0.307 log2 normalized fluorescence.
On to “CCGGCTGACTCGCTGTATTAATAGCTAAGATTACTATATCGACG”, for which the binding signal is 0.114 log2 normalized fluorescence.
The figure for “CCGGCTGACACGTAGCTTTAATAGCTAAGATTACTATATCGACG” is 1.51 log2 normalized fluorescence; for “CCGGCTATTACGTGGTATTAATAGCTAAGATTACTATATCGACG” it is 1.27 log2 normalized fluorescence; for “CCGGCTGACACGTGGCTTTAATAGCTAAGATTACTATATCGACG” it is 3.04 log2 normalized fluorescence.
The same measure for “CCGGCTTACACGTGATATTAATAGCTAAGATTACTATATCGACG”: 3.31 log2 normalized fluorescence.
“CCGGCTTACACGTGGAATTAATAGCTAAGATTACTATATCGACG”: the binding signal was 3.37 log2 normalized fluorescence.
The figure for “CCGGCTGATAAGTGGTATTAATAGCTAAGATTACTATATCGACG” is -0.651 log2 normalized fluorescence; for “CCGGCTGAACCGGCGTATTAATAGCTAAGATTACTATATCGACG” it is -0.299 log2 normalized fluorescence; for “CCGGCTGCCACGTGCTTTTAATAGCTAAGATTACTATATCGACG” it is 3.14 log2 normalized fluorescence.
The figure for “CCGGCTGTCACGTGATATTAATAGCTAAGATTACTATATCGACG” is 3.2 log2 normalized fluorescence; for “CCGGCCGACACGCGGTTTTAATAGCTAAGATTACTATATCGACG” it is 3.18 log2 normalized fluorescence; for “CCGGCTTACACGTGGTCTTAATAGCTAAGATTACTATATCGACG” it is 3.19 log2 normalized fluorescence.
The figure for “CCGGCTGACACGTGGGATTAATAGCTAAGATTACTATATCGACG” is 3.16 log2 normalized fluorescence.
On to “CCGGCTGAAACGTGGAATTAATAGCTAAGATTACTATATCGACG”, for which the binding signal was 2.54 log2 normalized fluorescence.
Take “CCGGCTGACACGTGCGATTAATAGCTAAGATTACTATATCGACG”: the binding signal is 3.02 log2 normalized fluorescence.
The figure for “CCGGCTGAGACACTGTATTAATAGCTAAGATTACTATATCGACG” is -0.484 log2 normalized fluorescence.
The figure for “CCGGCTGATGAACAGTATTAATAGCTAAGATTACTATATCGACG” is -0.468 log2 normalized fluorescence; for “CCGGCTGGCACGTGGTGTTAATAGCTAAGATTACTATATCGACG” it is 3.4 log2 normalized fluorescence.
The figure for “CCGGCTGCCACGTGGTATTAATAGCTAAGATTACTATATCGACG” is 3.42 log2 normalized fluorescence; for “CCGGCTGGCACCTGGTATTAATAGCTAAGATTACTATATCGACG” it is 1.88 log2 normalized fluorescence; for “CCGGCTCGCACGTGGAATTAATAGCTAAGATTACTATATCGACG” it is 3.31 log2 normalized fluorescence.
Consider “CCGGCTGAGGGGGAGTATTAATAGCTAAGATTACTATATCGACG”, for which the binding signal was 1.48 log2 normalized fluorescence.
The figure for “CCGGCGAGCACGTGGTATTAATAGCTAAGATTACTATATCGACG” is 3 log2 normalized fluorescence; for “CCGGCTGATGTCCAGTATTAATAGCTAAGATTACTATATCGACG” it is -0.249 log2 normalized fluorescence.
On to “CCGGCCGACCCGTGGTTTTAATAGCTAAGATTACTATATCGACG”, for which the binding signal was 2.34 log2 normalized fluorescence.
